Source: PubChem BioAssay (NCATS)
Inconclusive results are not listed. Activity calls are given as the source filed them. The call rests on the fitted dose curve; in most records, active means well fitted curve in the direction sought with a large enough effect; inconclusive means small, poorly fitted or top-dose-only effect, or another doubt; inactive means no such curve, though single readings can be large; an effect the other way counts as inactive or inconclusive.

What was measured:
[1] = qHTS of pediatric cancer cell lines to identify multiple opportunities for drug repurposing: Primary screen for RD cells (AID 1347104); further: nearly all actives have a fitted effect of over 55% in size; further: potency means the concentration at half of the fitted maximal effect
Procedure, shortened: (§1)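 Following a 5-hour attachment period, cells at 500-1,000/well received compounds and were cultured for 48 hours. CellTiter-Glo was added and luminescence read to estimate viable, metabolically active cells.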

[2] = qHTS of pediatric cancer cell lines to identify multiple opportunities for drug repurposing: Primary screen for MG 63 (6-TG R) cells (AID 1347105); further: nearly all actives have a fitted effect of over 50% in size; further: potency means the concentration at half of the fitted maximal effect
Procedure, shortened: as §1

[3] = qHTS of pediatric cancer cell lines to identify multiple opportunities for drug repurposing: Primary screen for control Hh wild type fibroblast cells (AID 1347106);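 further: series mostly up to about 46 µM; a drop in luminescence marks cytotoxicity and a rise apparent proliferation; nearly all actives have a fitted effect of over 55% in size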
Procedure, shortened: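 Cells (500-1,000/well) in growth media were settled 5 h at 37 degrees C, then given compounds for 48 h. Viability was read as CellTiter-Glo luminescence. Primary runs used MIPE at 11 points (0.78 nM-46 µM) and NPC at 8 points (0.59 nM-46 µM); follow-ups used 11 points.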

[4] = qHTS of pediatric cancer cell lines to identify multiple opportunities for drug repurposing: Primary screen for Rh30 cells (AID 1347107); further: series mostly up to about 46 µM; nearly all actives have a fitted effect of over 75% in size
Procedure, shortened: (§2)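 Viability after 48 h compound treatment at 37C, 500-1,000 cells/well, read as ATP luminescence with CellTiter-Glo. Primary screens used 11-point (MIPE, 0.78 nM-46 µM) or 8-point (NPC, 0.59 nM-46 µM) final concentrations; follow-up screens used 11-point dilutions.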

[5] = qHTS of pediatric cancer cell lines to identify multiple opportunities for drug repurposing: Primary screen for OHS-50 cells (AID 1347103); further: nearly all actives have a fitted effect of over 40% in size; further: potency means the concentration at half of the fitted maximal effect
Procedure, shortened: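 Cells (500-1,000/well) rested 5 h, then received compounds for 48 h; metabolically active cells were measured by CellTiter-Glo luminescence. Final concentrations spanned up to 46 µM (MIPE, 11-point) or 0.59 nM-46 µM (NPC, 8-point) in primary screens, 11-point in follow-ups.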

[6] = qHTS of pediatric cancer cell lines to identify multiple opportunities for drug repurposing: Primary screen for Rh41 cells (AID 1347108);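 further: series mostly up to about 46 µM; luminescence drop marks cytotoxic hits; nearly all actives have a fitted effect of over 70% in size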
Procedure, shortened: as §1

[7] = qHTS of pediatric cancer cell lines to identify multiple opportunities for drug repurposing: Confirmatory screen for NB1643 cells (AID 1347109); further: nearly all actives have a fitted effect of over 45% in size
Procedure, shortened: as §2

[8] = qHTS of pediatric cancer cell lines to identify multiple opportunities for drug repurposing: Confirmatory screen for A673 cells (AID 1347110); further: nearly all actives have a fitted effect of over 65% in size; further: potency means the concentration at half of the fitted maximal effect
Procedure, shortened: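 A673 cells seeded at 500-1,000 cells/well, rested 5 h, then dosed; primary MIPE 11-point (0.78 nM to 46 µM), NPC (0.59 nM to 46 µM); confirmatory 11-point. CellTiter-Glo luminescence after 48 h.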

[9] = qHTS of pediatric cancer cell lines to identify multiple opportunities for drug repurposing: Confirmatory screen for SK-N-MC cells (AID 1347111);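 further: cells exposed to compound for 48 h before the readout; nearly all actives have a fitted effect of over 70% in size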; further: potency means the concentration at half of the fitted maximal effect
Procedure, shortened: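 SK-N-MC cells at 500-1,000 cells/well in growth media were pre-incubated 5 h, then exposed to compounds at 11-point dilutions for 48 h at 37 degrees C, 5% CO2. Viability was read as CellTiter-Glo luminescence.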

[10] = qHTS of pediatric cancer cell lines to identify multiple opportunities for drug repurposing: Confirmatory screen for BT-12 cells (AID 1347112); further: nearly all actives have a fitted effect of over 55% in size
Procedure, shortened: as §2

[11] = qHTS of pediatric cancer cell lines to identify multiple opportunities for drug repurposing: Confirmatory screen for LAN-5 cells (AID 1347113); further: nearly all actives have a fitted effect of over 65% in size
Procedure, shortened: as §2

[12] = qHTS of pediatric cancer cell lines to identify multiple opportunities for drug repurposing: Confirmatory screen for DAOY cells (AID 1347114); further: nearly all actives have a fitted effect of over 65% in size
Procedure, shortened: (§3)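 Viability measured as metabolically active cells via CellTiter-Glo luminescence following 48 hours of compound exposure, 11-point dilutions in confirmatory testing. 500-1,000 cells/well plated 5 hours before dosing; controls were DMSO and 2.3 µM bortezomib.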

[13] = qHTS of pediatric cancer cell lines to identify multiple opportunities for drug repurposing: Confirmatory screen for NB-EBc1 cells (AID 1347115); further: nearly all actives have a fitted effect of over 45% in size; further: potency means the concentration at half of the fitted maximal effect
Procedure, shortened: as §2

[14] = qHTS of pediatric cancer cell lines to identify multiple opportunities for drug repurposing: Confirmatory screen for SJ-GBM2 cells (AID 1347116); further: nearly all actives have a fitted effect of over 60% in size
Procedure, shortened: as §3

[15] = qHTS of pediatric cancer cell lines to identify multiple opportunities for drug repurposing: Confirmatory screen for TC32 cells (AID 1347118); further: potency means the concentration at half of the fitted maximal effect; nearly all actives have a fitted effect of over 65% in size
Procedure, shortened: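 Luminescent CellTiter-Glo read-out of metabolically active TC32 cells after 48 h compound exposure. Primary: MIPE 11-point, 0.78 nM–46 µM; NPC 8-point, 0.59 nM–46 µM. Confirmatory: 11-point dilutions.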

[16] = qHTS of pediatric cancer cell lines to identify multiple opportunities for drug repurposing: Confirmatory screen for U-2 OS cells (AID 1347122); conditions: outcome: dose series up to 45.9 µM; further: nearly all actives have a fitted effect of over 65% in size
Procedure, shortened: as §2

[17] = qHTS of pediatric cancer cell lines to identify multiple opportunities for drug repurposing: Confirmatory screen for BT-37 cells (AID 1347117); further: nearly all actives have a fitted effect of over 55% in size
Procedure, shortened: as §2

[18] = qHTS of pediatric cancer cell lines to identify multiple opportunities for drug repurposing: Confirmatory screen for MG 63 (6-TG R) cells (AID 1347119); further: nearly all actives have a fitted effect of over 55% in size
Procedure, shortened: as §2

[19] = qHTS of pediatric cancer cell lines to identify multiple opportunities for drug repurposing: Confirmatory screen for control Hh wild type fibroblast cells (AID 1347121); further: nearly all actives have a fitted effect of over 70% in size
Procedure, shortened: as §2

[20] = qHTS of pediatric cancer cell lines to identify multiple opportunities for drug repurposing: Confirmatory screen for Rh41 cells (AID 1347123); further: nearly all actives have a fitted effect of over 60% in size
Procedure, shortened: as §2

Measured: Potency

CCCCOc1cc(C(=O)OCCN(CC)CC)ccc1N
inactive: [1] | [2] | [3] | [4]

CN1CCN(C2Cc3ccccc3Sc3ccc(Cl)cc32)CC1 (configuration not stated)
active: [5] 27.6 µM
inactive: [3] | [4]

CN(C)CCCN1c2ccccc2CCc2ccccc21
active: [5] 27.6 µM
inactive: [2] | [3] | [4] | [6]

CC(CN1c2ccccc2Sc2ccccc21)N(C)C (configuration not stated)
inactive: [3] | [4]

NC(=O)c1ncn([C@@H]2O[C@H](CO)[C@@H](O)[C@H]2O)n1
inactive: [1] | [3] | [4] | [6]

CN(C)CCC=C1c2ccccc2CCc2ccccc21
inactive: [3] | [4] | [6]

[Cl][In]([Cl])[Cl]
active: [5] 25.2 µM
inactive: [2] | [3] | [4] | [6]

CN(C)CCCN1c2ccccc2Sc2ccc(Cl)cc21
inactive: [3] | [4]
active: [5] 27.6 µM

OCc1cc(C(O)CNCCCCCCOCCCCc2ccccc2)ccc1O (configuration not stated)
active: [5] 19.5 µM
inactive: [2] | [3] | [4] | [6]

Cc1ccc2nc(N)[nH]c(=O)c2c1Sc1ccncc1
inactive: [3] | [7] | [10] | [11] | [12] | [14] | [16]
active: [8] 0.465 µM | [9] 2.08 µM | [13] 11.7 µM | [15] 3.29 µM

CCCCOC(=O)c1ccc(O)cc1
inactive: [1] | [2] | [4] | [6]

COC(=O)C1=C(C)NC(C)=C(C(=O)OC)C1c1ccccc1[N+](=O)[O-]
inactive: [3] | [4] | [6]

CSc1ccc2c(c1)C(N1CCN(C)CC1)Cc1ccccc1S2 (configuration not stated)
inactive: [3] | [4] | [6]
active: [5] 27.6 µM

CCN(CC)CCSC(=O)C(c1ccccc1)c1ccccc1
inactive: [1] | [2] | [3] | [4]

c1ccc(CN(CC2=NCCN2)c2ccccc2)cc1
inactive: [5] | [2] | [3] | [4] | [6]

CN1CCCCC1CCN1c2ccccc2Sc2ccc(S(C)=O)cc21 (configuration not stated)
inactive: [1] | [3] | [4] | [6]

O=C(CCCN1CCN(c2ccccn2)CC1)c1ccc(F)cc1
inactive: [1] | [2] | [3] | [4] | [6]

c1ccc2c(CC3=NCCN3)cccc2c1
inactive: [1] | [2] | [3] | [4] | [6]

COCCOC(=O)C1=C(C)NC(C)=C(C(=O)OC/C=C/c2ccccc2)C1c1cccc([N+](=O)[O-])c1 (configuration not stated)
active: [5] 19.5 µM
inactive: [4]

CNCCCC1c2ccccc2C=Cc2ccccc21
inactive: [4] | [6]
active: [5] 21.9 µM | [1] 26.6 µM

Cc1cc(C(C#N)c2ccc(Cl)cc2)c(Cl)cc1NC(=O)c1cc(I)cc(I)c1O (configuration not stated)
inactive: [3]
active: [5] 30.9 µM

CC(=O)O[C@@]12CO[C@@H]1C[C@H](O)[C@@]1(C)C(=O)[C@H](O)C3=C(C)[C@@H](OC(=O)[C@H](O)[C@@H](NC(=O)OC(C)(C)C)c4ccccc4)C[C@@](O)([C@@H](OC(=O)c4ccccc4)[C@H]21)C3(C)C
inactive: [3] | [4]
active: [5] 0.0031 µM

CCCCN(CCCC)CC(O)c1cc(Cl)cc2c1-c1ccc(Cl)cc1/C2=C/c1ccc(Cl)cc1 (configuration not stated)
inactive: [2] | [3] | [4] | [6]

CC(=O)c1ccc2c(c1)N(CCCN(C)C)c1ccccc1S2
inactive: [4]

NC1[C@H]2CN(c3nc4c(cc3F)c(=O)c(C(=O)O)cn4-c3ccc(F)cc3F)C[C@@H]12 (some centres not stated)
inactive: [5] | [2] | [4]

C[C@]12CC[C@@H]3c4ccc(O)cc4CC[C@H]3[C@@H]1CCC2=O
inactive: [1] | [2] | [4]

CC(C(O)c1ccc(O)cc1)N1CCC(Cc2ccccc2)CC1 (configuration not stated)
inactive: [1] | [3] | [4]

CC1=C(C/C=C(\C)CCC[C@H](C)CCC[C@H](C)CCCC(C)C)C(=O)c2ccccc2C1=O
inactive: [1] | [2] | [4] | [6]

CN(C)CCN(Cc1ccccc1)c1ccccn1
inactive: [1] | [2] | [3] | [4]

CNCCC(Oc1ccc(C(F)(F)F)cc1)c1ccccc1 (configuration not stated)
inactive: [3] | [4]
active: [5] 27.6 µM | [2] 16.8 µM

CCN(CC)CCOC(=O)C1(C2CCCCC2)CCCCC1
inactive: [1] | [2] | [3] | [4] | [6]

CC(CN(C)C)CN1c2ccccc2CCc2ccccc21 (configuration not stated)
inactive: [2] | [3] | [4]
active: [5] 17.4 µM

CCN(CC)CCNC(=O)c1cc(Cl)c(N)cc1OC
not listed: [2] | [3] | [11] | [14] | [15]
inactive: all other assays above

CN1[C@@H]2CC(OC(=O)[C@H](CO)c3ccccc3)C[C@H]1[C@@H]1O[C@@H]12 (some centres not stated)
inactive: [5] | [2] | [3] | [4]

CCCCN1CCCC[C@H]1C(=O)Nc1c(C)cccc1C
inactive: [1] | [2] | [4] | [6]

O=c1cc[nH]c(=S)[nH]1
active: [8] 9.27 µM | [9] 2.93 µM | [15] 9.27 µM
not listed: [1] | [6] | [11] | [19]
inactive: all other assays above

C[C@]12CC[C@@H]3c4ccc(O)cc4CC[C@H]3[C@@H]1CC[C@@H]2OC(=O)CCC1CCCC1
inactive: [3] | [4] | [6]
active: [5] 27.6 µM

Nc1ncnc2c1ncn2[C@@H]1O[C@H](CO)[C@@H](O)[C@H]1O
inactive: [1] | [2] | [4] | [6]
